An excerpt weighted towards active compounds, which were near 1.1% of everything screened.
S1P2 blocker: human S1P2 receptor antagonists, primary screen, cell-based; 97,000 tested, 0.21% active; inhibition, % at 5 µM; cell-based S1P2 antagonist assay, inhibition at 5 uM; Sphingosine 1-phosphate receptor 2 (Homo sapiens), O95136; in the data active = inhibition above about 45%;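 note: CRE beta-lactamase reporter cells expressing human S1P2 stimulated with S1P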
Target sequence (O95136 whole entry, looked up): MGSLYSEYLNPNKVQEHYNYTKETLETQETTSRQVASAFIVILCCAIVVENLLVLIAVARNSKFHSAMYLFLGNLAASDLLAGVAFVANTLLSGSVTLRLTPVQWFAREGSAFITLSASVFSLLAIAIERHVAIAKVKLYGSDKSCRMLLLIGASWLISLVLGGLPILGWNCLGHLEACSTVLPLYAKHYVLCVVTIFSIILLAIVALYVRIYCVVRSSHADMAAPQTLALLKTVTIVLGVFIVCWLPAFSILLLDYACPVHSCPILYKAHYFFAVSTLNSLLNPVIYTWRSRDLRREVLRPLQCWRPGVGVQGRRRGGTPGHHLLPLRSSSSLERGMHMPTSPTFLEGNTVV
GALR2 ag: GALR2 receptor agonists, primary screen, cell-based; Galanin receptor type 2 (Homo sapiens), O43603; GALR2-expressing cells, agonist activation read-out; activation, % (concentration not given with the values); 140,000 tested, 0.48% active; in the data active = activation above about 5%, passing the limit was not always enough
S1P2 agonist: S1P2 receptor agonists, primary screen, cell-based. S1P2-expressing cell line, agonist reporter read-out. 97,000 tested, 0.46% active. activation, % at 4.5 µM; in the data active = activation above about 16%
GALR2 antag: GALR2 antagonists in receptor-expressing cells, primary screen; inhibition, % at 4 µM; 140,000 tested, 0.39% active; antagonist mode; AID 828, 2007;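 note: cells stimulated with galanin 1-16 at roughly its EC80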
GALR2 blk conf: GALR2 antagonists, retest of hits, confirmation, cell-based; shares compounds with GALR2 antag; GALR2-expressing cells, antagonist mode, inhibition; inhibition, % at 4 µM; 480 tested, 60% active; AID 866, 2007;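 note: cells stimulated with galanin at about its EC80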
BLA inhib ctr: inhibitors of NFAT-driven beta-lactamase reporter, confirmation, counter-screen for GALR2 antagonist project, CHO NFAT-bla cells, FRET readout | shares compounds with GALR2 antag | thapsigargin-stimulated | inhibition, % at 4.2 µM | 480 tested, 36% active | AID 867, 2007;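 active = inhibition above the mean inhibition across tested compounds plus 3 SD, cut at about 27% in these data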
Of the large screens only hits and unclear results are named; the others gave an inactive call (follow-up assays come after a bar, where shown). Cut-off read from the data, not from the text of the source, unless noted: active = inhibition above about 27%; inactive = the rest.

O=C(NNS(=O)(=O)c1ccc(Cl)cc1)c1ccc(S(=O)(=O)N2CCCCC2)cc1	none (no result: S1P2 blocker, S1P2 agonist)
O=C1C=C(c2ccccc2)OC(=O)C1C(=O)c1ccccc1 (stereo not drawn)	none
Cc1ccc(NC(=O)COC(=O)C2(c3ccc(Cl)cc3)CCCC2)cc1	none (no result: S1P2 blocker, S1P2 agonist)
CN1CCC(=NNC(=O)c2cn(-c3ccccc3)nc2-c2ccccc2)CC1	none (no result: S1P2 blocker, S1P2 agonist)
Cn1cnc([N+](=O)[O-])c1S(=O)(=O)c1ccc(Cl)cc1	GALR2 antag 38 (no result: S1P2 blocker, S1P2 agonist) | GALR2 blk conf 41 | BLA inhib ctr inactive
CCN1C(=O)C2(C(C#N)=C(N)Oc3n[nH]c(-c4ccc(Cl)cc4)c32)c2ccccc21 (stereo not drawn)	none
O=C(CN1C(=O)C2C3C=CC(C3)C2C1=O)Nc1ccc(S(=O)(=O)N2CCCCC2)cc1 (stereo not drawn)	none (no result: S1P2 blocker, S1P2 agonist)
COc1cccc(-c2cn3nc(C)c(C)nc3n2)c1	none
CC1C/C(=C\c2cccnc2)C(=O)/C(=C/c2cccnc2)C1 (stereo not drawn)	GALR2 antag 36 (no result: S1P2 blocker, S1P2 agonist) | GALR2 blk conf 44 | BLA inhib ctr inactive
CC(C)N1C(=O)/C(=C\c2nc3ccccc3c(=O)[nH]2)c2ccccc21	none (no result: S1P2 blocker, S1P2 agonist)
Cc1cccc2sc(NNC(=O)c3ccc(S(=O)(=O)N4CCc5ccccc5C4)cc3)nc12	none (no result: S1P2 blocker, S1P2 agonist)
CC1(C)OC(=O)N(CCc2ccccc2)C1(C)O (stereo not drawn)	GALR2 antag 31 (no result: S1P2 blocker, S1P2 agonist) | GALR2 blk conf inactive | BLA inhib ctr inactive
O=C(OCn1ncc(Cl)c(Cl)c1=O)c1ccccc1Cl	S1P2 blocker 84, GALR2 antag 95 | GALR2 blk conf 93 | BLA inhib ctr 82
COc1ccc(-c2cnc3c(c2)CCC3(C#N)C#N)cc1	GALR2 antag 31 (no result: S1P2 blocker, S1P2 agonist) | GALR2 blk conf inactive | BLA inhib ctr inactive
Cc1ccc(-c2cc(-c3ccc(F)cc3)c(C#N)c(N)n2)o1	none (no result: S1P2 blocker, S1P2 agonist)
O=C(OCn1ncc(Cl)c(Cl)c1=O)c1ccc(F)cc1	S1P2 blocker 80, GALR2 antag 91 | GALR2 blk conf 93 | BLA inhib ctr 86
COc1ccccc1S(=O)(=O)Nc1ccc2cn[nH]c2c1	GALR2 antag 27 (no result: S1P2 blocker, S1P2 agonist) | GALR2 blk conf inactive | BLA inhib ctr inactive
CC(C)C(NC(=O)CSCc1ccc([N+](=O)[O-])cc1)C(C)C	none (no result: S1P2 blocker, S1P2 agonist)
Cc1cc(C(=O)CSc2nc3ccccc3[nH]2)c(C)n1CC1CCCO1 (stereo not drawn)	S1P2 blocker 66, GALR2 antag 43 | GALR2 blk conf 34 | BLA inhib ctr inactive
Cc1nnc(NC(=O)c2sc3nc(-c4cccs4)cc(C(F)(F)F)c3c2N)s1	none
COc1ccc(CC(=O)Nc2cccc(-c3nnc(-c4ccc(C)cc4)o3)c2)cc1OC	none (no result: S1P2 blocker, S1P2 agonist)
Cc1[nH]c2ccccc2c1/C=C(\C#N)C(=O)NCc1ccccc1	GALR2 antag 32 (no result: S1P2 blocker, S1P2 agonist) | GALR2 blk conf inactive | BLA inhib ctr inactive
Cc1nc2nc(-c3cccs3)cn2nc1C	GALR2 antag 28 | GALR2 blk conf 31 | BLA inhib ctr 35
COc1ccccc1-n1nc(C(=O)Nc2ccc3c(c2)OCO3)c2ccccc2c1=O	GALR2 antag 42 (no result: S1P2 blocker, S1P2 agonist) | GALR2 blk conf inactive | BLA inhib ctr 31
CC(C)(CS(=O)(=O)[O-])NC(=O)CC[N+](C)(C)CCO	none
O=c1[nH][nH]c(-c2ccccc2)c1C=Nc1ccc(Cl)cc1	GALR2 antag 29 | GALR2 blk conf inactive | BLA inhib ctr inactive
CC(=O)Nc1cc(ON=C(C)C)cc([N+](=O)[O-])c1	none (no result: S1P2 blocker, S1P2 agonist)
CCCCOc1ncnc2c1[nH]c1ccc(F)cc12	S1P2 blocker 63, GALR2 antag 37 | GALR2 blk conf 35 | BLA inhib ctr inactive
O=C(OCn1ncc(Br)c(Br)c1=O)c1c(F)cccc1F	S1P2 blocker 69, GALR2 antag 96 | GALR2 blk conf 94 | BLA inhib ctr 98
Clc1ncnc2c1oc1ccccc12	none
CCCCn1c(=NC(=O)c2ccc3c(c2)OCO3)c(C#N)cc2c(=O)n3cccc(C)c3nc21	none
CCCn1c(Nc2ccccc2C)nc2ccccc21	none
COc1ccc(Nc2cnn(-c3nc4ccccc4s3)c(=O)c2Cl)cc1	GALR2 antag 44 (no result: S1P2 blocker, S1P2 agonist) | GALR2 blk conf 52 | BLA inhib ctr 58
C=CCn1c(C)cc(C(=O)Cn2ncc(Cl)c(Cl)c2=O)c1C	GALR2 antag 57 (no result: S1P2 blocker, S1P2 agonist) | GALR2 blk conf 46 | BLA inhib ctr inactive
